Records with an inconclusive call do not appear. Activity calls are given as the source filed them. The call rests on the fitted dose curve; in most records, active means well fitted curve in the direction sought with a large enough effect; inconclusive means small, poorly fitted or top-dose-only effect, or another doubt; inactive means no such curve, though single readings can be large; an effect the other way counts as inactive or inconclusive.
Tests used:
MCC-13 = assay: qHTS assay to identify novel small-molecules to repurpose for Merkel cell carcinoma treatment (AID 1296009); settings: MCC and control cell lines, CellTiter-Glo viability, 72 h; series mostly up to 46 µM; further: nearly all actives have a fitted effect of over 60% in size
Summary of the method: (§1)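 Luminescence from CellTiter-Glo, read 10 min after addition at room temperature, reported viability following a 72 hr, 37 degree celsius treatment with NPC or MIPE compounds in titration; values normalized to plate controls.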

MCC-26 = assay: as above; settings: MCC and control cell lines, CellTiter-Glo viability, 72 h; series mostly up to 46 µM
Summary of the method: as §1

MKL-1 = assay: as above; settings: MCC and control cell lines, CellTiter-Glo viability, 72 h; series mostly up to 46 µM
Summary of the method: as §1

MKL-2 = assay: as above; settings: MCC and control cell lines, CellTiter-Glo viability, 72 h; series mostly up to 46 µM
Summary of the method: as §1

UISO = assay: as above; settings: MCC and control cell lines, CellTiter-Glo viability, 72 h; series mostly up to 46 µM
Summary of the method: as §1

WaGa = assay: as above; settings: MCC and control cell lines, CellTiter-Glo viability, 72 h; series mostly up to 46 µM
Summary of the method: as §1

C33A = assay: Primary qHTS to identify gynecologic anti-cancer compounds using libraries of approved drugs and bioactive compounds (AID 1345084); settings: Gynecologic cancer cell panel viability, ATPlite luminescence, 48 h; series mostly up to 57.5 µM; further: nearly all actives have a fitted effect of over 55% in size
Summary of the method: (§2)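 Cytotoxicity screen measuring ATP content by luciferase luminescence. Each compound is applied at five concentrations for 48 h at 37 C with 5% CO2.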

CAOV3 = assay: as above; settings: Gynecologic cancer cell panel viability, ATPlite luminescence, 48 h; series mostly up to 57.5 µM
Summary of the method: as §2

CASKI = assay: as above; settings: Gynecologic cancer cell panel viability, ATPlite luminescence, 48 h; series mostly up to 57.5 µM
Summary of the method: as §2

Es-2 = assay: as above; settings: Gynecologic cancer cell panel viability, ATPlite luminescence, 48 h; series mostly up to 57.5 µM
Summary of the method: as §2

HeLa = assay: as above; settings: Gynecologic cancer cell panel viability, ATPlite luminescence, 48 h; series mostly up to 57.5 µM
Summary of the method: as §2

Hek293T = assay: as above; settings: Gynecologic cancer cell panel viability, ATPlite luminescence, 48 h, control line for the selectivity index; series mostly up to 57.5 µM
Summary of the method: as §2

JEG-3 = assay: as above; settings: Gynecologic cancer cell panel viability, ATPlite luminescence, 48 h; series mostly up to 57.5 µM
Summary of the method: as §2

OV90 = assay: as above; settings: Gynecologic cancer cell panel viability, ATPlite luminescence, 48 h; series mostly up to 57.5 µM
Summary of the method: as §2

PA-1 = assay: as above; settings: Gynecologic cancer cell panel viability, ATPlite luminescence, 48 h; series mostly up to 57.5 µM
Summary of the method: as §2

SKOV3 = assay: as above; settings: Gynecologic cancer cell panel viability, ATPlite luminescence, 48 h; series mostly up to 57.5 µM
Summary of the method: as §2

Tov-21-G = assay: as above; settings: Gynecologic cancer cell panel viability, ATPlite luminescence, 48 h; series mostly up to 57.5 µM
Summary of the method: as §2

Tov112D = assay: as above; settings: Gynecologic cancer cell panel viability, ATPlite luminescence, 48 h; series mostly up to 57.5 µM
Summary of the method: as §2

[1] = Drug repurposing screens with cells derived from glioblastoma tumor samples (AID 1345199); settings: GBM patient neurospheres viability, ATP luminescence, 48 h; further: nearly all actives have a fitted effect of over 40% in size; further: potency means the concentration at half of the fitted maximal effect
Summary of the method: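 Primary testing used CD133+ neurospheres from four GBM patients, seven concentrations, 48 h exposure and ATP-based viability; confirmation added three slower-growing patient lines.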

[2] = at 108 µM (top of the series), tumour line B
[3] = at 108 µM (top of the series), tumour line D
[4] = at 45.9 µM (top of the series), tumour line B
[5] = at 45.9 µM (top of the series), tumour line D
[6] = at 46 µM (top of the series), tumour line A
On the % scale 0 is the no-effect control and ±100 the full control effect.

CN(C)CCc1c[nH]c2ccccc12
inactive: Potency (MCC-13) | Potency (MCC-26) | Potency (MKL-1) | Potency (MKL-2) | Potency (UISO) | Potency (WaGa) | Potency (C33A) | Potency (CAOV3) | Potency (CASKI) | Potency (Es-2) | Potency (HeLa) | Potency (Hek293T) | Potency (JEG-3) | Potency (OV90) | Potency (PA-1) | Potency (SKOV3) | Potency (Tov-21-G) | Potency (Tov112D) | activity, negative = cell killing [1, 2] -3.73% | activity, negative = cell killing [1, 3] -2.02%

CCN(CC)CCOC(=O)C(C)(c1ccccc1)c1ccccc1
inactive: Potency (MCC-13) | Potency (MCC-26) | Potency (MKL-1) | Potency (MKL-2) | Potency (UISO) | Potency (WaGa) | Potency (C33A) | Potency (CAOV3) | Potency (CASKI) | Potency (Es-2) | Potency (HeLa) | Potency (Hek293T) | Potency (JEG-3) | Potency (OV90) | Potency (PA-1) | Potency (SKOV3) | Potency (Tov-21-G) | Potency (Tov112D) | activity, negative = cell killing [1, 4] -27.8%
active: Potency ([1]; tumour line A) 10 µM

CCOC(=O)c1ncn2c1CN(C)C(=O)c1c(I)cccc1-2
inactive: Potency (MCC-13) | Potency (MCC-26) | Potency (MKL-1) | Potency (MKL-2) | Potency (UISO) | Potency (WaGa) | Potency (C33A) | Potency (CAOV3) | Potency (CASKI) | Potency (Es-2) | Potency (HeLa) | Potency (Hek293T) | Potency (JEG-3) | Potency (OV90) | Potency (PA-1) | Potency (Tov-21-G) | Potency (Tov112D)

CC(C)NCC(O)c1ccc(N)c(C#N)c1 (centres undefined)
inactive: Potency (MCC-13) | Potency (MCC-26) | Potency (MKL-1) | Potency (MKL-2) | Potency (UISO) | Potency (WaGa) | Potency (C33A) | Potency (CASKI) | Potency (Es-2) | Potency (HeLa) | Potency (Hek293T) | Potency (JEG-3) | Potency (OV90) | Potency (PA-1) | Potency (SKOV3) | Potency (Tov-21-G) | Potency (Tov112D) | activity, negative = cell killing [1, 4] -10.3% | activity, negative = cell killing [1, 5] -5.78% | activity, negative = cell killing [1, 6] -34.1%

CCOC(=O)NC(O)C(Cl)(Cl)Cl (centres undefined)
inactive: Potency (MCC-13) | Potency (MCC-26) | Potency (MKL-1) | Potency (MKL-2) | Potency (UISO) | Potency (WaGa) | Potency (C33A) | Potency (CAOV3) | Potency (CASKI) | Potency (Es-2) | Potency (HeLa) | Potency (Hek293T) | Potency (JEG-3) | Potency (OV90) | Potency (PA-1) | Potency (SKOV3) | Potency (Tov-21-G) | Potency (Tov112D) | activity, negative = cell killing [1, 4] -7.26% | activity, negative = cell killing [1, 5] -2.34% | activity, negative = cell killing [1, 6] -17.3%

CCOC(C(=O)OCCN(C)C)(c1ccccc1)c1ccccc1
inactive: Potency (MCC-13) | Potency (MCC-26) | Potency (MKL-1) | Potency (MKL-2) | Potency (UISO) | Potency (WaGa) | Potency (C33A) | Potency (CAOV3) | Potency (CASKI) | Potency (Es-2) | Potency (HeLa) | Potency (Hek293T) | Potency (JEG-3) | Potency (PA-1) | Potency (SKOV3) | Potency (Tov-21-G) | Potency (Tov112D)

CC1=C2[C@H]3OC(=O)[C@@H](C)[C@@H]3CC[C@@]2(C)C=CC1=O
inactive: Potency (MCC-13) | Potency (MCC-26) | Potency (MKL-1) | Potency (MKL-2) | Potency (UISO) | Potency (WaGa) | Potency (C33A) | Potency (CAOV3) | Potency (CASKI) | Potency (Es-2) | Potency (HeLa) | Potency (Hek293T) | Potency (JEG-3) | Potency (OV90) | Potency (PA-1) | Potency (SKOV3) | Potency (Tov-21-G) | Potency (Tov112D) | activity, negative = cell killing [1, 4] -4.49% | activity, negative = cell killing [1, 5] -15.5% | activity, negative = cell killing [1, 6] -23.4%

Oc1c(Br)cc(Br)cc1Br
inactive: Potency (MCC-13) | Potency (MCC-26) | Potency (MKL-1) | Potency (MKL-2) | Potency (UISO) | Potency (WaGa) | Potency (C33A) | Potency (CAOV3) | Potency (CASKI) | Potency (Es-2) | Potency (HeLa) | Potency (Hek293T) | Potency (JEG-3) | Potency (OV90) | Potency (PA-1) | Potency (SKOV3) | Potency (Tov-21-G) | Potency (Tov112D) | activity, negative = cell killing [1, 4] -7.26% | activity, negative = cell killing [1, 5] 14.2% | activity, negative = cell killing [1, 6] -28%

C[C@]12CC[C@H]3[C@@H](CC=C4C[C@@H](O)CC[C@@]43C)[C@@H]1CC[C@@H]2O
inactive: Potency (MCC-13) | Potency (MCC-26) | Potency (MKL-1) | Potency (MKL-2) | Potency (UISO) | Potency (WaGa) | Potency (C33A) | Potency (CAOV3) | Potency (CASKI) | Potency (Es-2) | Potency (HeLa) | Potency (Hek293T) | Potency (JEG-3) | Potency (OV90) | Potency (PA-1) | Potency (SKOV3) | Potency (Tov-21-G) | Potency (Tov112D) | activity, negative = cell killing [1, 4] -14.5%
active: Potency ([1]; tumour line A) 11.2 µM

CCC(=O)OC1(c2ccccc2)CCN(C)CC1
active: Potency ([1]; tumour line A) 50.1 µM
inactive: Potency (MCC-13) | Potency (MCC-26) | Potency (MKL-1) | Potency (MKL-2) | Potency (UISO) | Potency (WaGa) | Potency (C33A) | Potency (CASKI) | Potency (Es-2) | Potency (HeLa) | Potency (Hek293T) | Potency (JEG-3) | Potency (OV90) | Potency (PA-1) | Potency (SKOV3) | Potency (Tov-21-G) | Potency (Tov112D) | activity, negative = cell killing [1, 2] -0.343% | activity, negative = cell killing [1, 3] -13.5%

ClCc1cccc(Cl)c1
inactive: Potency (MCC-13) | Potency (MCC-26) | Potency (MKL-1) | Potency (MKL-2) | Potency (UISO) | Potency (WaGa) | Potency (C33A) | Potency (CASKI) | Potency (Es-2) | Potency (HeLa) | Potency (Hek293T) | Potency (JEG-3) | Potency (OV90) | Potency (PA-1) | Potency (SKOV3) | Potency (Tov-21-G) | Potency (Tov112D)

COc1ccc(OC)c(CC(C)N)c1 (centres undefined)
inactive: Potency (MCC-13) | Potency (MCC-26) | Potency (MKL-1) | Potency (MKL-2) | Potency (UISO) | Potency (WaGa) | Potency (C33A) | Potency (CAOV3) | Potency (CASKI) | Potency (Es-2) | Potency (HeLa) | Potency (Hek293T) | Potency (JEG-3) | Potency (OV90) | Potency (PA-1) | Potency (Tov-21-G) | Potency (Tov112D) | activity, negative = cell killing [1, 2] -6.52% | activity, negative = cell killing [1, 3] -16.6%

CN(C)C(=O)Oc1cc(OC(=O)N(C)C)cc(C(O)CNC(C)(C)C)c1 (centres undefined)
inactive: Potency (MCC-13) | Potency (MCC-26) | Potency (MKL-1) | Potency (MKL-2) | Potency (UISO) | Potency (WaGa) | Potency (C33A) | Potency (CAOV3) | Potency (CASKI) | Potency (Es-2) | Potency (HeLa) | Potency (Hek293T) | Potency (JEG-3) | Potency (OV90) | Potency (PA-1) | Potency (SKOV3) | Potency (Tov-21-G) | Potency (Tov112D) | activity, negative = cell killing ([1]; at 21.2 µM (top of the series), tumour line B) -7.15% | activity, negative = cell killing ([1]; at 21.2 µM (top of the series), tumour line D) -0.819% | activity, negative = cell killing ([1]; at 21.3 µM (top of the series), tumour line A) -13.9%

Source: PubChem BioAssay (NCATS)
